{"source": "PubChem BioAssay"}
{"biological_target": "Focal adhesion kinase 1 (Homo sapiens) (UniProt Q05397)", "sequence (Q05397 whole entry, looked up)": "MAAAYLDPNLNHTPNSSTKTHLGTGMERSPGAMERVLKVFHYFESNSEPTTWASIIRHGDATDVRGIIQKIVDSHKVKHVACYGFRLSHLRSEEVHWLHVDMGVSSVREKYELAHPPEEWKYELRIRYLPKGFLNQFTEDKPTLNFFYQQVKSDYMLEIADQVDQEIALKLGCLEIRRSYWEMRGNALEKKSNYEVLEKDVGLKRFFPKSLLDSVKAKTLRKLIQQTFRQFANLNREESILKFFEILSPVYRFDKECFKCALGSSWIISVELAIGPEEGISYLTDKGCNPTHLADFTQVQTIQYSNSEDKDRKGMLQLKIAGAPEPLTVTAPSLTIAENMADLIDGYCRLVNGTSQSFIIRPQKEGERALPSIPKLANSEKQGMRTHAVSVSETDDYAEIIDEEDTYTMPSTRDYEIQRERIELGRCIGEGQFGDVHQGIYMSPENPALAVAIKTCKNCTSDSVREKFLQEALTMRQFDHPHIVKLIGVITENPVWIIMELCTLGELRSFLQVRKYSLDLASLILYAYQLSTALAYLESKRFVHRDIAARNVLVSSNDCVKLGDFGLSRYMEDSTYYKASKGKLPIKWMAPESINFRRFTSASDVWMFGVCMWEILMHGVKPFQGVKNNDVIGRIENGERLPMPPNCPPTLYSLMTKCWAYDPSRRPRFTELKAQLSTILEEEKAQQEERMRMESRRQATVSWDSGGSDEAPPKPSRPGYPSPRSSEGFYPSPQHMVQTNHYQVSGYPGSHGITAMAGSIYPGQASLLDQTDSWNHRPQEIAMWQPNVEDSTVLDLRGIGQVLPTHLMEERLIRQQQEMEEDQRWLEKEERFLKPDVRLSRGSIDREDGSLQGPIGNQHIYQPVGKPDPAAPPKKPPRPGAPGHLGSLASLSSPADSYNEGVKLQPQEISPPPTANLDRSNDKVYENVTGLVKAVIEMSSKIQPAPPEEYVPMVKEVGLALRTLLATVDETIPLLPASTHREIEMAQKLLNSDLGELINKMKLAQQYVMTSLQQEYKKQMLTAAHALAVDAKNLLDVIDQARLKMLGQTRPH", "test": "PTK2 protein binding on printed compound slides – biochemical, small-molecule microarray, 635/667 nm fluorescence, BSA, DTT, primary screen (AID 1130);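 also: composite of spot emission at 667 nm and signal to noise over triplicate slides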", "details": "635 nm fluorescence, higher = more signal"}
{"smiles": "C=CCN1C(=O)[C@@]2(Cc3ccccc31)N=C(c1ccc(OCCCO)cc1)O[C@H]2c1ccccc1", "composite z-score": 1.02}
{"smiles": "CN(C)CCCCCCNC(=O)[C@H]1C[C@H]2C(=O)N[C@@H](CCCCN)C(=O)N2[C@H]1c1cccc(OCCO)c1", "composite z-score": 3.91}
{"smiles": "COc1cc2c(cc1OC)CN(C(=O)[C@H]1[C@@H]3C(=O)O[C@@H](c4ccccc4)[C@@H](c4ccccc4)N3[C@@H](c3ccc(O)cc3)[C@]13C(=O)Nc1ccccc13)CC2", "composite z-score": 0.81}
{"smiles": "C=CC1(C(=O)OC)CC=C(C(=O)OC)CC1", "note": "(stereo unspecified)", "composite z-score": 0.286}
{"smiles": "CCCC=C(CCC)[C@@H](NC(=O)c1cccs1)c1ccc(C(F)(F)F)cc1", "composite z-score": -0.201}
{"smiles": "C=CCNC(=O)[C@@H]1[C@H]2C(=O)O[C@H](c3ccccc3)[C@H](c3ccccc3)N2[C@H](c2ccccc2OCCO)[C@@]12C(=O)N(C(=O)OCCOC)c1ccccc12", "composite z-score": -0.0723}
{"smiles": "COC(=O)C[C@H]1O[C@]2(C(=O)N(C)c3ccccc32)[C@@H](C)[C@@H]1[Si](C)(C)F", "composite z-score": 0.26}
{"smiles": "C=CCOC(=O)[C@@H]1[C@H]2C(=O)O[C@H](c3ccccc3)[C@H](c3ccccc3)N2[C@H](c2ccc(OCCOC(=O)[C@@H]3C[C@@H]4C(=O)NCC(=O)N4[C@@H]3c3ccc(O)cc3)cc2)[C@@]12C(=O)Nc1ccc(I)cc12", "composite z-score": 0.823}
{"smiles": "COc1ccc(CCNC(=O)[C@@]2(C)c3ccccc3C(=O)N(C(C)C)[C@H]2c2ccc(CO)cc2)cc1", "composite z-score": -0.0743}
{"smiles": "C=C(CC1([C@@H](NP(=O)(c2ccccc2)c2ccccc2)[C@H]2C[C@@H]2CCCC)CC1)c1ccccc1", "composite z-score": 0.0976}
{"smiles": "COC(=O)[C@H](Cc1ccccc1)N1CC2=C[C@@H](C3CC3)n3c(=O)n(C)c(=O)n3[C@H]2[C@@H]1[C@@H](O)Cc1ccccc1", "composite z-score": 0.148}
